Some test systems named below: SK-MEL-2 melanoma; EKVX NSCLC; SN12C renal; UO-31 renal; TK-10 renal; ACHN renal; A498 renal; CCRF-CEM leukemia; MOLT-4 leukemia; SR leukemia; RPMI-8226 leukemia; OVCAR-8 ovarian; OVCAR-5 ovarian; OVCAR-4 ovarian; SK-OV-3 ovarian; IGROV1 ovarian; OVCAR-3 ovarian; HS 578T breast; NCI/ADR-RES ovarian.
What all share (assay): NCI-60 one-dose screen, 48 h (100 = growth as untreated, 0 = no growth, -100 = all killed)
What all share (settings): 10 µM unless noted

Compounds without any hit were thinned out: in the full panel of roughly 83,000, 20% have a hit.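 The test compound was applied at a single concentration to cells in 96-well plates for 48 hours, and percent growth was recorded.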 Unmarked numbers belong to inactive results. Active and inactive are the calls of the source. How the source made its calls: active means growth percent below 10; inactive means the rest.

In the case of `COc1ccc(-c2cc3ccc(N(C)C)cc3nc2N)c(F)c1`, the growth was 47.9% with SK-MEL-2 melanoma; 32.2% with EKVX NSCLC; 54% in the experiment on SN12C renal; 39.3% in the experiment with UO-31 renal; 49.1% in the experiment with TK-10 renal; 56.8% with ACHN renal. The growth in the experiment with A498 renal was 47.1%; in the experiment on CCRF-CEM leukemia, 39.7%; with MOLT-4 leukemia, 26.3%; in the experiment with SR leukemia, 12.9%; with RPMI-8226 leukemia, -19.7% (active); in the experiment with OVCAR-8 ovarian it was 26.3%. In addition, the growth in the experiment on OVCAR-5 ovarian was 69.6%; in the experiment on OVCAR-4 ovarian, 42.2%; with SK-OV-3 ovarian it was 46.8%; in the experiment on IGROV1 ovarian, 54.3%; with OVCAR-3 ovarian it was 34.6%; in the experiment with HS 578T breast, 62.8%. Besides, in the experiment on NCI/ADR-RES ovarian, the growth was 26%.
For `N#CC1=C(N)Oc2c(ccc3ccccc23)C1c1cc(=O)oc2ccc(Cl)cc12` (configuration not stated), the growth is 43.6% with SK-MEL-2 melanoma; 44.5% in the experiment on EKVX NSCLC; 47.5% in the experiment with SN12C renal; 50.9% in the experiment on UO-31 renal; 71.4% with TK-10 renal; 50.8% in the experiment with ACHN renal. In addition, the growth is 23.4% in the experiment with A498 renal; 18.6% in the experiment on CCRF-CEM leukemia; 20.8% with MOLT-4 leukemia; 22.9% with SR leukemia; 30.7% in the experiment on RPMI-8226 leukemia; 27.7% in the experiment on OVCAR-8 ovarian. Also, the growth in the experiment on OVCAR-5 ovarian is 51.6%; with OVCAR-4 ovarian it was 65.8%; in the experiment on SK-OV-3 ovarian, 16.9%; in the experiment on IGROV1 ovarian, 39.8%; in the experiment with OVCAR-3 ovarian, -9.67% (active); in the experiment with HS 578T breast it was 47.5%. For the same molecule, the growth in the experiment with NCI/ADR-RES ovarian is 12.2%.
For the molecule `COc1ccc(-c2c(NC(=O)Nc3ccc(Cl)c(C(F)(F)F)c3)cnn2-c2ccc(S(N)(=O)=O)cc2)cc1`, the growth with SK-MEL-2 melanoma was -4.24% (active); in the experiment on EKVX NSCLC it was 61.6%; in the experiment with SN12C renal it was 51.4%; in the experiment with UO-31 renal, 50.9%; in the experiment with TK-10 renal it was 30.9%; in the experiment on ACHN renal, 57.5%. In addition, the growth in the experiment on A498 renal was 26.8%; with CCRF-CEM leukemia it was 8.88% (active); in the experiment with MOLT-4 leukemia, 1.8% (active); with SR leukemia, 7.38% (active); with RPMI-8226 leukemia it was 19.9%; with OVCAR-8 ovarian it was 28.5%. In addition, the growth in the experiment on OVCAR-5 ovarian was 60.6%; in the experiment on OVCAR-4 ovarian, 32.8%; in the experiment on SK-OV-3 ovarian, 68.4%; in the experiment on IGROV1 ovarian, 33.1%; with OVCAR-3 ovarian it was 25.4%; with HS 578T breast it was 49.6%. The growth with NCI/ADR-RES ovarian is 89.9%.
Take `O=C(Nc1ccccc1Cl)c1c[nH]c(=O)c(-c2ccc(N3CCCOC4(CC4)C3)cc2)c1`: the growth in the experiment on SK-MEL-2 melanoma was 70.1%; with EKVX NSCLC it was 37.6%; in the experiment on SN12C renal, 74.9%; in the experiment with UO-31 renal, 65.7%; in the experiment on TK-10 renal, 52.4%; with ACHN renal, 72.2%. For the same molecule, the growth in the experiment on A498 renal is 47.9%; in the experiment on CCRF-CEM leukemia, 48.3%; with MOLT-4 leukemia, 48.1%; in the experiment with SR leukemia, 39.6%; with RPMI-8226 leukemia, 21.2%; in the experiment on OVCAR-8 ovarian it was 58.3%. Further, the growth in the experiment on OVCAR-5 ovarian is 87%; with OVCAR-4 ovarian it was 44.3%; with SK-OV-3 ovarian, 74.6%; in the experiment with IGROV1 ovarian, 85.7%; in the experiment with OVCAR-3 ovarian, 64.5%; with HS 578T breast, 87.3%. In the experiment on NCI/ADR-RES ovarian, the growth was 60.6%.
For the molecule `CSc1nc(N)nc2c1ncn2C`, the growth with SK-MEL-2 melanoma is 92.3%; in the experiment on EKVX NSCLC it was 94.2%; with SN12C renal it was 97.6%; in the experiment with UO-31 renal it was 94.6%; in the experiment with TK-10 renal, 93.5%; in the experiment with ACHN renal it was 106%. Also, the growth was 119% in the experiment on A498 renal; 98.3% in the experiment on CCRF-CEM leukemia; 87.6% in the experiment with MOLT-4 leukemia; 91.7% with SR leukemia; 96.4% in the experiment on RPMI-8226 leukemia; 106% in the experiment on OVCAR-8 ovarian. In addition, the growth in the experiment on OVCAR-5 ovarian was 100%; in the experiment on OVCAR-4 ovarian, 103%; with SK-OV-3 ovarian it was 90.4%; in the experiment on IGROV1 ovarian, 106%; in the experiment on OVCAR-3 ovarian it was 100%; with HS 578T breast it was 106%. For the same molecule, the growth with NCI/ADR-RES ovarian is 98.8%.
As for `CC(=S)Nc1ccccc1`, the growth with SK-MEL-2 melanoma is 97.3%; in the experiment with EKVX NSCLC, 87.3%; in the experiment on SN12C renal, 92.9%; in the experiment with UO-31 renal it was 81.5%; with TK-10 renal it was 109%; in the experiment with ACHN renal, 97.4%. Moreover, the growth was 103% with A498 renal; 102% with CCRF-CEM leukemia; 103% in the experiment on MOLT-4 leukemia; 103% in the experiment on SR leukemia; 99.7% in the experiment on RPMI-8226 leukemia; 94.5% with OVCAR-8 ovarian. Further, the growth in the experiment on OVCAR-5 ovarian is 99.8%; in the experiment with OVCAR-4 ovarian it was 95.4%; in the experiment with SK-OV-3 ovarian, 87.6%; in the experiment with IGROV1 ovarian, 89.8%; with OVCAR-3 ovarian, 101%; in the experiment with HS 578T breast it was 98.7%. Besides, the growth in the experiment with NCI/ADR-RES ovarian is 100%.
Take `COc1cc(/C=C/C(=O)c2c(C)n([O-])c3cc(C)c(C)cc3[n+]2=O)cc(OC)c1OC`: the growth in the experiment on SK-MEL-2 melanoma is 69.6%; with EKVX NSCLC, 79.2%; with SN12C renal it was 72.8%; with UO-31 renal it was 14.2%; in the experiment on TK-10 renal, 77%; with ACHN renal, 69.2%. Further, the growth is 41.8% in the experiment with A498 renal; 38% with CCRF-CEM leukemia; 44.3% with MOLT-4 leukemia; 29% in the experiment with SR leukemia; 38.8% in the experiment on RPMI-8226 leukemia; 63.2% in the experiment with OVCAR-8 ovarian. For the same molecule, the growth in the experiment with OVCAR-5 ovarian is 111%; in the experiment with OVCAR-4 ovarian, 73.3%; with SK-OV-3 ovarian, 86.6%; in the experiment on IGROV1 ovarian, -21.3% (active); in the experiment with HS 578T breast, 69%; with NCI/ADR-RES ovarian it was 72%.

The values above are taken from PubChem BioAssay (NCI).
